Hits are enriched below; roughly 4.2% of the tested compounds scored in any of these assays.
CCHFV vOTU inh: blocks the CCHF virus ovarian tumor domain protease. actives 0.55% (n = 370,000). inhibition, % at 11.5 µM. CCHFV vOTU protease, Pep-AMC fluorescence; in the data active = inhibition above about 30%; note: 0% = vehicle wells with enzyme and 100% = no enzyme wells
Mtb FBA inh: inhibits M. tuberculosis FBA enzyme; P9WQA3; purified M. tuberculosis FBA, fluorescence read-out; inhibition, % at 1 µM; actives 2.3% (n = 360,000); AID 588726;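 note: 0% = vehicle and 100% = reference inhibitor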
Target sequence (P9WQA3 whole entry, looked up): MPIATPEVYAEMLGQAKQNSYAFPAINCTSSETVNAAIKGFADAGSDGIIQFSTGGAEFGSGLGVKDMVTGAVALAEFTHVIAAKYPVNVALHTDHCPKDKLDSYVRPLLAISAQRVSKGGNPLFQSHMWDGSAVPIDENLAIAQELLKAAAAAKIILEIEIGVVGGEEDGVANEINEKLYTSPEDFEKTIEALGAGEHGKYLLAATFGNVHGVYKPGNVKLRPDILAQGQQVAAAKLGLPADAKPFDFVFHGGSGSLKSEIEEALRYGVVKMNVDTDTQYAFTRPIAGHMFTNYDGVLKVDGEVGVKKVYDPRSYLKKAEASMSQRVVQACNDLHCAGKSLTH
GDH-TPI counter-1: GDH-TPI coupled enzyme inhibition counter-screen. GDH-TPI coupled enzyme counterscreen, NADH absorbance. actives 1.2% (n = 360,000). inhibition, % at 4.8 µM; in the data active = inhibition above about 30%;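 note: 0% = DMSO wells and 100% = wells lacking the enzyme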
Mtb betalactam: beta-lactam sensitization of Mtb H37Rv; actives 0.27% (n = 330,000); AID 434955; M. tuberculosis H37Rv growth with meropenem, percent inhibition; inhibition, % at 25 µM; call rule not given here;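 note: growth measured after seven days incubation then overnight dye step; 0% = bacteria only wells and 100% = bacteria with antibiotic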
RecA splice inh: blocks M. tuberculosis RecA intein splicing; cell-free RecA intein splicing, fluorescence; inhibition, % (concentration not given with the values); actives 0.75% (n = 290,000); AID 2221; in the data active = inhibition above about 30%;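 note: 0% = vehicle wells and 100% = reference inhibitor control wells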
Mtb FBA confirm: confirmation of M. tuberculosis fructose-bisphosphate aldolase inhibitors; inhibition, % at 1 µM; actives 78% (n = 5,600); shares compounds with Mtb FBA inh; purified M. tuberculosis FBA, fluorescence read-out;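 note: 0% = vehicle wells and 100% = reference inhibitor wells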
GDH-TPI counter-2: GDH-TPI inhibition counter-screen for FBA inhibitors; shares compounds with Mtb FBA inh; GDH-TPI coupled enzyme counterscreen, fluorescence; inhibition, % at 1 µM; actives 81% (n = 5,600); in the data active = inhibition above about 10%
GDH-TPI DR: counter-screen for M. tuberculosis FBA inhibitors: GDH-TPI dose response; shares compounds with Mtb FBA inh; GDH-TPI coupled enzyme assay, fluorescence, artifact counterscreen; IC50, µM; actives 79% (n = 170); call rule not given here
* = called active by the depositor; nt = not tested or not shown; + = active, no number. Cut-off read from the data, not from the text of the source, unless noted: active = inhibition above about 27%; inactive = the rest.

SMILES	CCHFV vOTU inh	Mtb FBA inh	GDH-TPI counter-1	Mtb betalactam	RecA splice inh	Mtb FBA confirm	GDH-TPI counter-2	others
COCCn1cc(C(=O)NCc2ccco2)c2c3ccccc3n(C)c2c1=O	-5.9	90.9*	14.2	-0.7	-0.5	+	+
C=CCNC(=O)C1CCN(c2nc(C)cc(-c3ccccc3)n2)CC1	nt	32.5*	8.9	-0.8	-2.0	4.6	1.1
Clc1ccc(OCCCCN2CCCCC2)cc1	nt	4.4	10.3	-4.2	-2.1	nt	nt
Nc1[nH]c(C(=O)c2ccccc2)c(-c2ccc(Cl)cc2F)c1C(=O)NCCc1c[nH]c2ccccc12	10.6	nt	nt	nt	nt	nt	nt
Cc1csc2ncc(C(=O)NCc3ccccn3)c(=O)n12	-45.4	64.6*	36.1*	0.8	1.7	175.1*	147.4*
Nc1c(C(=O)Nc2ccc3c(c2)OCCO3)nnn1Cc1cccc(Br)c1	0.3	-0.9	2.4	9.7	2.5	nt	nt
COC(=O)c1cc(C#N)c(N2CC(C)OC(C)C2)nc1C (stereo unspecified)	-8.1	35.0*	4.8	6.2	-0.2	65.2*	44.0*
COc1ccc(-c2cc(C(=O)N3CCN(c4ccccc4)CC3)c3ccccc3n2)cc1	-11.4	30.1*	13.8	80.9	5.0	3.6	-8.2
CCN1CCSc2ccc(C(=O)Nc3ccc(NC(C)=O)cc3)cc21	-8.5	6.8	14.8	18.2	-8.6	nt	nt
CCO/C(C)=N/n1c2nc3ccccc3nc2c2c(=O)n(CC(C)C)c(C)nc21	18.5	33.2*	21.8	-1.4	0.0	5.5	-0.5
COc1ccccc1Oc1c(C)oc2cc(OC(=O)c3ccco3)ccc2c1=O	-98.4	54.8*	13.9	-2.1	nt	118.5*	111.1*
COC(=O)[C@]12C[C@H](CC(=O)NCCCCc3ccccc3)C(=O)N(Cc3cccc4ccccc34)C1=C[C@H](C(C)(C)C)O[C@@H]2C	21.4	nt	nt	nt	nt	nt	nt
CCCN1CCN(CCCNC(=O)c2cc3c(=O)oc4ccc(C)cc4c3s2)CC1	-12.9	5.5	7.7	-3.7	-3.5	nt	nt
CC(C)(C)c1ccc(-c2nnc3n2N=C(c2ccc4ccccc4c2)CS3)cc1	11.0	nt	nt	nt	nt	nt	nt
COc1ccc(/C=C/C(=O)OCC(=O)NC2CCCCCCC2)cc1	7.3	-2.2	5.4	77.4	nt	nt	nt
O=C(NCc1ccco1)c1cc2nc(-c3cccs3)cc(C(F)(F)F)n2n1	-24.2	37.0*	20.8	6.7	-15.3	2.7	-1.3
CCCn1nc2cc(C(=O)NCc3ccc4c(c3)OCO4)ccc2c1OCC	-48.6	61.9*	0.9	14.8	-1.4	186.1*	167.1*
O=C(O)c1cccc(NS(=O)(=O)c2ccc3nnn(O)c3c2)c1	10.9	-2.7	4.8	-13.6	-1.3	nt	nt
CCC(CO)Nc1cccc2c1S(=O)(=O)N(Cc1cn(Cc3cccc(F)c3)nn1)Cc1ccccc1O2 (stereo unspecified)	-0.9	nt	nt	nt	nt	nt	nt
CCc1c(-c2ccccc2F)ncn1CCc1ccccc1OC	11.3	nt	nt	nt	nt	nt	nt
COc1ccc(C(C(=O)NCC2CCCO2)N(C(=O)c2snc(C(N)=O)c2N)c2ccccc2C)cc1OC (stereo unspecified)	-35.6	49.8*	14.1	2.2	-4.3	168.1*	+
CCOC(=O)CN(c1ccccn1)S(=O)(=O)c1ccc(OC)cc1	-5.6	46.3*	13.4	-9.9	0.1	137.6*	100.4*
O=C(c1cnccn1)N(c1ccccc1)C1(C(=O)NC2CCCCC2)CCCCC1	5.6	30.4*	1.5	-12.2	2.2	29.1*	17.9*
c1ccc(-c2nnc3sc(C4CCCCC4)nn23)cc1	-3.5	nt	nt	nt	nt	nt	nt
CC1CCCCN1Cc1c(O)ccc2c(=O)c(-c3ccc(Cl)cc3)coc12 (stereo unspecified)	-67.4	52.3*	9.0	-3.3	-0.7	123.4*	102.6*
SMILES	CCHFV vOTU inh	Mtb FBA inh	GDH-TPI counter-1	Mtb betalactam	RecA splice inh	Mtb FBA confirm	GDH-TPI counter-2	others
C=COC(=O)CSc1nc(-c2cccs2)ccc1C#N	-7.9	30.3*	16.2	94.5	nt	71.0*	53.2*
CCOc1ccc2oc(C(=O)OCC(=O)NC3CCCC3)c(C)c2c1	-16.6	31.2*	1.6	-7.7	nt	14.2	9.1	GDH-TPI DR=6.68*
CC1CCCC(C)N1C(=O)COc1ccc(C(=O)N/N=C/c2ccc(C(=O)O)cc2)cc1 (stereo unspecified)	-3.1	60.0*	-0.6	-0.6	nt	119.7*	96.8*
Cc1ccc(C)c(NC(=O)CSc2nc3nc(-c4cccs4)cc(C(F)(F)F)c3c(=O)[nH]2)c1	-7.3	44.0*	5.3	-3.0	-5.6	85.7*	81.8*
O=C1C[C@@H](c2ccccc2)N=C2N(CC3CC3)C/C(=C/c3ccccc3)N12	2.4	nt	nt	nt	nt	nt	nt
O=C1[C@H]2C(c3ccccc3)=NN(c3ccccc3)[C@H]2C(=O)N1c1ccccc1	-9.4	31.1*	1.3	-2.3	-20.4	66.8*	58.6*
CCC(=O)N[C@@H]1C[C@@H]2O[C@@H](CO)CC[C@@H]2O[C@@H]1CCc1ccc(-c2cccc(OC)c2)cc1	-2.6	nt	nt	nt	nt	nt	nt
c1nc2sc3c(c2c2nnnn12)CCC3	7.0	35.8*	1.9	-4.3	-1.6	9.7	2.8
COCC(=O)Nc1cc(OC)cc(OC)c1	5.7	8.5	1.0	44.4	1.8	nt	nt
Cc1ccc(C=Nc2ccccc2C(N)=O)s1	-65.6	58.4*	13.3	0.1	6.9	59.5*	50.2*
CN1CCN(C(=O)Nc2cccc3ccccc23)CC1	-30.0	40.2*	-6.2	5.1	-4.1	9.8	-6.3
CCOC(=O)c1c(N)n(Cc2ccco2)c2nc3ccccc3nc12	-285.0	77.4*	14.7	-9.1	nt	198.3*	171.9*
Cc1cc2c(nc1C)CCCN2Cc1ccccc1C(F)(F)F	-26.2	nt	nt	nt	nt	nt	nt
CC(=O)OCc1nc2sc(C)c(C)c2c(=O)[nH]1	2.0	-0.1	-3.9	-2.9	1.0	nt	nt
O=C(COC(=O)c1ncc(Cl)c(Cl)c1Cl)Nc1ccccc1OC(F)F	19.0	2.7	7.3	2.5	0.2	nt	nt
O=C1OC(N2C(=O)CC[C@H]2C(=O)Nc2ccc3c(c2)OCO3)c2ccccc21 (stereo partly specified)	-11.6	3.2	11.8	-4.1	0.5	nt	nt
CC1=CC=CN2CC(O)CN=C12 (stereo unspecified)	-3.4	30.4*	7.5	-4.8	-2.4	+	+
COc1ccccc1N/C=C/c1onc(C)c1[N+](=O)[O-]	4.5	-26.0	11.7	1.6	-2.3	nt	nt
CCCN(CC1CC1)C(=O)COC(=O)c1oc2ccc(OCC)cc2c1C	19.6	41.9*	9.5	1.4	nt	+	185.6*
NC(=O)C1CCCN(C(=O)Nc2cccc3ccccc23)C1 (stereo unspecified)	-6.0	40.4*	-3.4	1.7	nt	60.1*	45.9*
COc1ccc2nc3oc(C(=O)NCc4cccs4)cc3cc2c1	6.0	32.2*	24.3	0.9	-2.4	2.0	-3.8
Cc1ccc(-c2cc(C(=O)OCC(=O)Nc3cc(C)on3)c3ccccc3n2)c(C)c1	2.2	103.1*	8.6	-4.1	nt	58.3*	49.6*

Screens (PubChem BioAssay)
